# PubChem BioAssay (EPA / NIEHS)
# Inconclusive results are not listed. The source made the active and inactive calls. How the source made its calls: active means hit-call score of the fitted dose curve at least 0.9, where 1 is the maximum; inconclusive means response in the unintended direction; inactive means score below 0.9.
# Target: Cellular tumor antigen p53 (Homo sapiens) (UniProt P04637)
# Test: TOX21_p53_BLA_p3_ratio: Tox21 HCT-116 p53 Agonism Beta-lactamase Assay, Ratio, Phase 3 (AID 2283596)
# Outline: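 HCT116 p53-bla cells (4000/well) given compound in DMSO (217-fold dilution) after 5 h, incubated 16 h at 37C. CCF4-AM substrate 2 h at room temperature; 460/530 nm emission ratio, gain fitted against DMSO.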
# Chain of Cellular tumor antigen p53 (Homo sapiens) (P04637 whole entry, looked up): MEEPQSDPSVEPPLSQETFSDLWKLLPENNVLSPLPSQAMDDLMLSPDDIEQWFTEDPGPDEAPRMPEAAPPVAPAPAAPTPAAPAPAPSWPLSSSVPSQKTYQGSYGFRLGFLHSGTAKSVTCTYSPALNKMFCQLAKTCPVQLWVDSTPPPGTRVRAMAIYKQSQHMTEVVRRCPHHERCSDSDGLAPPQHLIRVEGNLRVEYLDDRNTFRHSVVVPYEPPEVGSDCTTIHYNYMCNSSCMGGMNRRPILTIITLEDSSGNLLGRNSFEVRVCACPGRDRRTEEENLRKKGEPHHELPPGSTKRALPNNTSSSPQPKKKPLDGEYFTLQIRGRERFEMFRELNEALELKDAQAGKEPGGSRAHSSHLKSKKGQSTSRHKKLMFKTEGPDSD
row,SMILES,outcome
1,CCCCCc1ccc(Cl)cc1,inactive
2,O=c1n(CCO)c(=O)n(CCO)c(=O)n1CCO,inactive
3,O=C(C(Cl)Cl)N1CCOC12CCCCC2,inactive
4,O=C(O)Cc1c(Cl)ccc(Cl)c1Cl,inactive
5,CCC(Cc1ccccc1)(C(=O)c1ccc(N2CCOCC2)cc1)N(C)C (centres undefined),inactive
6,C[Si](C)O[Si](C)(C)O[Si](C)(C)O[Si](C)C,inactive
7,c1ccc(CCCc2ccncc2)cc1,inactive
8,CNC(=S)NN,inactive

# Test system: not listed separately
# Test: TOX21_p53_BLA_p4_viability: Viability Assessment in the Tox21 HCT-116 p53 Agonism Beta-lactamase Assay, Phase 4 (AID 2283597);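 further: hits lower the luminescence signal meaning cytotoxicity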
# Outline: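 Luminescent ATP readout (CellTiter-Glo, 30 min, room temperature) in the same wells as the p53 bla ratio. HCT116 cells were treated for 16 h at 37C with DMSO-dissolved compounds.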
row,SMILES,outcome
1,O=c1n(CCO)c(=O)n(CCO)c(=O)n1CCO,inactive
2,O=C(C(Cl)Cl)N1CCOC12CCCCC2,inactive
3,O=C(O)Cc1c(Cl)ccc(Cl)c1Cl,inactive
4,COCCOCCOCCOCCOC,inactive
5,CC1=CC[C@H]2C[C@@H]1C2(C)C,inactive
6,CCC(Cc1ccccc1)(C(=O)c1ccc(N2CCOCC2)cc1)N(C)C (centres undefined),inactive
7,COC(=O)c1sccc1S(N)(=O)=O,inactive
8,CC(=O)[C@H]1[C@H](C#N)C[C@H]2[C@@H]3CC=C4C[C@@H](O)CC[C@]4(C)[C@H]3CC[C@@]21C,inactive
9,COC(=O)c1c(C)cc(O)c(C)c1O,inactive
10,N#CCc1ccc(Cl)cc1Cl,inactive
11,O=C(O)c1cc(Cl)cc([N+](=O)[O-])c1Cl,inactive

# Target: Cellular tumor antigen p53 (Homo sapiens) (UniProt P04637)
# Test: TOX21_p53_BLA_p5_ratio: Tox21 HCT-116 p53 Agonism Beta-lactamase Assay, Ratio, Phase 5 (AID 2283599)
# Outline: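 HCT-116 p53-bla cells (4000/well) plated 5 h, dosed with compound (217-fold DMSO dilution) for 16 h at 37 C; CCF4-AM substrate 2 h at room temperature. Activity is the 460/530 nm emission ratio (405 nm excitation), fitted in gain-of-signal direction versus DMSO.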
row,SMILES,outcome
1,CCCCCc1ccc(Cl)cc1,inactive
2,O=c1n(CCO)c(=O)n(CCO)c(=O)n1CCO,inactive
3,O=c1[nH]c(=O)c2[nH]c(=O)[nH]c2[nH]1,inactive
4,COC(=O)c1sccc1S(N)(=O)=O,inactive
5,C=C(C)[C@H]1CC=C(C)CC1,inactive
6,CC(=O)[C@H]1[C@H](C#N)C[C@H]2[C@@H]3CC=C4C[C@@H](O)CC[C@]4(C)[C@H]3CC[C@@]21C,inactive
7,COC(=O)c1c(C)cc(O)c(C)c1O,inactive
8,N#CCc1ccc(Cl)cc1Cl,inactive

# Test system: not listed separately
# Test: TOX21_p53_BLA_p5_viability: Viability Assessment in the Tox21 HCT-116 p53 Agonism Beta-lactamase Assay, Phase 5 (AID 2283600)
# Outline: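 Seeded cells (4000/well) settle 5 h before compound addition. Plates then incubate 16 h at 37C, receive FRET substrate for 2 h, and finally CellTiter-Glo, with luminescence measured after a 30 min room-temperature incubation.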
row,SMILES,outcome
1,O=C(O)Cc1c(Cl)ccc(Cl)c1Cl,inactive
2,COCCOCCOCCOCCOC,inactive
3,CCC(Cc1ccccc1)(C(=O)c1ccc(N2CCOCC2)cc1)N(C)C (centres undefined),inactive
4,C[Si](C)O[Si](C)(C)O[Si](C)(C)O[Si](C)C,inactive
5,CC(=O)[C@H]1[C@H](C#N)C[C@H]2[C@@H]3CC=C4C[C@@H](O)CC[C@]4(C)[C@H]3CC[C@@]21C,inactive
6,CNC(=S)NN,inactive
7,COC(=O)c1c(C)cc(O)c(C)c1O,inactive
